Structures are written as SMILES. This is part of a sample that, as a whole, favours compounds with a hit. Of some 83,000 tested, about 20% had one in any assay.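 For each line, cells grew in 96-well plates with the test compound present at a single concentration for 48 hours.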 A number with no mark means an inactive call. Calls of active or inactive are those of the source. How the source made its calls: active means growth percent below 10; inactive means the rest.

What all share (assay): NCI-60 one-dose screen, 48 h (100 = growth as untreated, 0 = no growth, -100 = all killed)
What all share (conditions): 10 µM unless noted

The test system of assay [1] is RPMI-8226 leukemia.
For assay [2], the system named is OVCAR-8 ovarian.
The test system of assay [3] is OVCAR-5 ovarian.
For assay [4], the system named is OVCAR-4 ovarian.
Assay [5] deals with SK-OV-3 ovarian.
Assay [6] has as its system IGROV1 ovarian.
Assay [7] deals with OVCAR-3 ovarian.
For assay [8], the system named is HS 578T breast.
In assay [9] the test system is NCI/ADR-RES ovarian.
The test system of assay [10] is T-47D breast.
The test system of assay [11] is BT-549 breast.
In assay [12] the test system is MDA-MB-435 melanoma.
Assay [13] concerns SW-620 colon.
The subject of assay [14] is MCF7 breast.
For assay [15], the system named is HCT-116 colon.
Assay [16] relates to HCC-2998 colon.
In assay [17] the test system is KM12 colon.

For `Cc1c(C(N)=O)sc2nc(SCC(=O)Nc3ccc(Cl)cc3)n(-c3ccccc3)c(=O)c12`, the growth was 112% in [1]; 118% in [2]; 93.9% in [3]; 101% in assay [4]; 105% in assay [5]; 20.6% in [6]. For the same compound, the growth is 131% in [7]; 348% in [8]; 97.2% in assay [9]; 91.1% in assay [10]; 69.1% in [11]; 112% in assay [12]. Also, the growth in assay [13] is 128%; in assay [14], 104%; in assay [15] it was 103%; in assay [16], 109%; in assay [17], 118%.
As for `Cc1ccccc1-c1cc(Cc2ccccc2O)c(=O)[nH]n1`, the growth in assay [1] was 78.6%; in assay [2], 91.8%; in assay [3] it was 118%; in assay [4], 106%; in assay [5], 253%; in assay [6], 86.6%. In addition, the growth was 100% in assay [7]; 104% in assay [8]; 111% in assay [9]; 200% in assay [10]; 112% in assay [11]; 109% in assay [12]. Moreover, the growth was 116% in [13]; 103% in assay [14]; 93.5% in assay [15]; 124% in assay [16]; 98.1% in assay [17].
On to `CCCCCCCCCCCCCCCCN=C(CC(=O)O)C(=O)O`, for which the growth in assay [1] was 103%; in assay [2] it was 107%; in assay [3], 116%; in assay [4], 34.8%; in assay [5] it was 105%; in [6] it was 88.6%. Also, the growth is 107% in assay [7]; 96.9% in assay [8]; 105% in assay [9]; 102% in [10]; 101% in assay [11]; 96.7% in [12]. In addition, the growth in assay [13] is 101%; in assay [14], 86.5%; in assay [15], 87.2%; in assay [16], 104%; in assay [17], 100%.
For the compound `O=C1c2ccccc2-c2c1nc1ccccc1[n+]2[O-]`, the growth in assay [1] is 106%; in assay [2], 108%; in assay [3] it was 94.9%; in assay [4], 115%; in assay [5], 102%; in assay [6], 99.9%. Moreover, the growth is 107% in assay [7]; 106% in [8]; 105% in assay [9]; 107% in [10]; 98.2% in assay [11]; 110% in [12]. Also, the growth in [13] is 97.5%; in assay [14], 95.8%; in assay [15], 98.5%; in [16], 104%; in [17], 101%.
As for `CC(C)C(=O)Cc1cnccn1`, the growth in [1] is 109%; in assay [2] it was 102%; in [3] it was 108%; in assay [4] it was 117%; in [5], 116%; in assay [6], 106%. The growth in [7] is 111%; in assay [8], 96.4%; in [9] it was 101%; in [10] it was 109%; in [11], 110%; in [12] it was 101%. Besides, the growth is 102% in assay [13]; 103% in assay [14]; 109% in [15]; 104% in assay [16]; 112% in assay [17].
Consider `C=C1CC[C@@H]2[C@](C)(COC(C)=O)[C@H](OC(C)=O)CC[C@@]2(C)[C@@H]1CC(Nc1ccc(S(=O)(=O)Nc2cc(C)on2)cc1)C1=CCOC1=O` (stereo partly drawn), for which the growth in assay [1] is -15.2% (active); in assay [2], 16.1%; in [3], 52.2%; in assay [4], 68.2%; in assay [5] it was 109%; in assay [6] it was 62.6%. The growth was 7.95% (active) in assay [7]; 89.5% in assay [8]; 31.6% in assay [9]; 63.6% in assay [10]; 27.2% in [11]; 35% in assay [12]. For the same compound, the growth in [13] was 14.7%; in [14] it was 12.3%; in [15] it was -1.13% (active); in assay [16] it was 68.3%; in assay [17], 30.5%.
For the compound `CN(C)c1cccc2c(S(=O)(=O)N[C@H]3CC[C@H]4[C@@H]5CCc6cc(O)ccc6[C@H]5CC[C@]34C)cccc12`, the growth was 7.82% (active) in assay [1]; 45.8% in [2]; 78.1% in assay [3]; 50.6% in assay [4]; 33.3% in assay [5]; 33.1% in assay [6]. Moreover, the growth in [7] was 19.7%; in [8] it was 56.5%; in assay [9] it was 12.3%; in assay [10] it was 21.5%; in [11] it was 35.9%; in assay [12], -46.4% (active). Moreover, the growth in [13] was 24.8%; in assay [14] it was 12.9%; in [15] it was 13.1%; in [16] it was 60.6%; in [17] it was 18.5%.
On to `Fc1ccc(-c2nnc(-c3c(-c4ccc(F)cc4)nc4ncccn34)o2)cc1`, for which the growth in [1] was 92.5%; in assay [2], 95.7%; in assay [3] it was 87.3%; in assay [4], 106%; in assay [5], 112%; in assay [6], 106%. Moreover, the growth in assay [7] was 110%; in [8], 115%; in [9], 97.3%; in assay [10] it was 95.4%; in [11] it was 99.9%; in assay [12], 97%. The growth was 108% in [13]; 92.4% in [14]; 94.5% in [15]; 111% in assay [16]; 103% in assay [17].
For `CN(CC(=O)N(Cc1ccc(C2CCCCC2)cc1)c1ccc(C(=O)O)cc1)S(=O)(=O)c1c(F)c(F)c(F)c(F)c1F`, the growth in assay [1] is 11.3%; in assay [2], 6.02% (active); in [3] it was 116%; in [4], 83.8%; in [5] it was 106%; in assay [6], -24.8% (active). The growth is -83.1% (active) in assay [7]; 18.5% in assay [8]; 87.7% in [9]; -6.87% (active) in [10]; 75.4% in [11]; 68.3% in assay [12]. For the same compound, the growth in assay [13] was -67% (active); in assay [14], 10.6%; in assay [15], 5.63% (active); in assay [16], -62.9% (active); in [17] it was 90%.

The values are drawn from PubChem BioAssay (NCI).
